Source: PubChem BioAssay AID651744 (Broad Institute, 2012)
Screen size: about 5,600 compounds; about 3,100 (55%) were called active. Inconclusive results (about 3%) are left out.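 The calls were made as follows: active = mean loss of cell viability signal at or above a set limit, and enough replicates individually reaching it; inconclusive = meets only the mean limit or only the replicate share; inactive = meets neither condition.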 The set was probably picked from earlier hits. The list is a sample of the results.

Assay: NIH/3T3 fibroblast cytotoxicity, confirmation, cytotoxicity control, cell-based, cherry-pick, single point, set 2 (AID 651744);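 also: 0% = median of neutral control wells and 100% = median of positive control wells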
Conditions: NIH/3T3 viability, CellTiter-Glo ATP luminescence, 90 h; at 24.9 µM; stronger effect = higher value

| Structure (SMILES) | inhibition |
| --- | --- |
| C[C@@H]1CCCCO[C@H](CN(C)Cc2ccc(Cl)c(Cl)c2)[C@H](C)CN([C@@H](C)CO)C(=O)c2cc(NC(=O)C3CCCCC3)ccc2O1 | 50.7% (active) |
| C[C@H](O)C#Cc1ccc([C@@H]2[C@H]3CN(S(=O)(=O)c4ccccc4)CCCCN3[C@H]2CO)cc1 | 25.4% (inactive) |
| O=C(c1cccc(F)c1)N1CCCCN2[C@H](CO)[C@H](c3ccc(-c4ccncc4)cc3)[C@H]2C1 | -0.739% (inactive) |
| C[C@@H]1CN([C@@H](C)CO)C(=O)CCCn2cc(nn2)CO[C@@H]1CN(C)S(=O)(=O)c1ccccc1F | -3.5% (inactive) |
| C/C=C/c1ccc([C@H]2[C@H]3CN(S(=O)(=O)c4ccccc4)CCCCN3[C@H]2CO)cc1 | 87.7% (active) |
| C[C@@H]1CCCCO[C@H](CN(C)S(=O)(=O)c2ccc(Cl)cc2)[C@H](C)CN([C@@H](C)CO)C(=O)c2cc(NS(=O)(=O)c3cccs3)ccc2O1 | -8.7% (inactive) |
| C[C@@H]1CCCCO[C@H](CN(C)S(=O)(=O)c2cccs2)[C@H](C)CN([C@H](C)CO)C(=O)c2cc(NS(=O)(=O)c3ccc(F)cc3)ccc2O1 | -27.9% (inactive) |
| C[C@@H]1CN([C@@H](C)CO)S(=O)(=O)c2ccc(-c3cccc(F)c3)cc2O[C@@H]1CN(C)S(=O)(=O)c1ccccc1 | 57.2% (active) |
| O=C(Nc1cc(Cl)cc(Cl)c1)N[C@H]1CC[C@@H](CCNS(=O)(=O)c2cccc(F)c2)O[C@H]1CO | 57.3% (active) |
| COCCNC[C@@H]1[C@H](c2ccccc2)[C@H](CO)N1c1nc(C)c(C)s1 | 5.9% (inactive) |
| C[C@@H]1CN([C@@H](C)CO)C(=O)c2cc(NC(=O)Nc3ccc4c(c3)OCO4)ccc2O[C@@H]1CN(C)Cc1ccc(Oc2ccccc2)cc1 | 103% (active) |
| Cc1ccc(S(=O)(=O)Nc2ccc3c(c2)C(=O)N([C@H](C)CO)C[C@H](C)[C@H](CN(C)Cc2ccc(Cl)c(Cl)c2)O3)cc1 | 104% (active) |
| C[C@H]1CN([C@@H](C)CO)S(=O)(=O)c2ccc(C#CC3CCCC3)cc2O[C@@H]1CN(C)C(=O)c1cccc(F)c1 | 105% (active) |
| C[C@@H]1CN([C@H](C)CO)S(=O)(=O)c2ccc(C#CC3CCCC3)cc2O[C@@H]1CN(C)Cc1cccnc1 | 104% (active) |
| O=S(=O)(Cc1ccccc1)N1CCCCN2[C@@H](CO)[C@H](c3ccc(-c4cccnc4)cc3)[C@@H]2C1 | -12.4% (inactive) |
| C[C@@H]1CN([C@@H](C)CO)S(=O)(=O)c2ccc(C#Cc3ccc(F)cc3)cc2O[C@H]1CN(C)C(=O)NC1CCCC1 | 90.7% (active) |
| CN(C)C(=O)c1ccc(-c2ccc([C@@H]3[C@H](CO)N4CCCCN(S(C)(=O)=O)C[C@@H]34)cc2)cc1 | 6.63% (inactive) |
| CCCC#Cc1ccc2c(c1)O[C@H](CN(C)C(=O)CC)[C@@H](C)CN([C@H](C)CO)S2(=O)=O | 48.4% (active) |
| COc1ccc(S(=O)(=O)N(C)C[C@H]2OCCCC[C@H](C)Oc3ccc(NS(=O)(=O)c4ccc(F)cc4)cc3C(=O)N([C@@H](C)CO)C[C@@H]2C)cc1 | -33.1% (inactive) |
| C/C=C/c1ccc([C@H]2[C@@H](CNC(C)C)N(c3nc(CC)cs3)[C@H]2CO)cc1 | 103% (active) |
| Cc1ccc(-c2cnc3c(c2)C(=O)N([C@@H](C)CO)C[C@@H](C)[C@H](CN(C)Cc2ccccc2F)O3)cc1 | 92.5% (active) |
| CN1C(=O)c2cc(NC(=O)c3cnccn3)ccc2OC[C@@H]2O[C@@H](CC(=O)N[C@H]3CCN(Cc4ccccc4)C3)CC[C@H]21 | -12.6% (inactive) |

| Structure (SMILES) | inhibition |
| --- | --- |
| COc1ccc(S(=O)(=O)Nc2ccc3c(c2)C(=O)N([C@H](C)CO)C[C@H](C)[C@H](CN(C)Cc2ccc(C(F)(F)F)cc2)O3)cc1 | 97.6% (active) |
| C[C@@H]1CN([C@H](C)CO)C(=O)c2cccc(NC(=O)c3cnccn3)c2O[C@@H]1CN(C)Cc1ccc(C(=O)Nc2ccccc2N)cc1 | 68.5% (active) |
| Cc1ccc(-c2ccc([C@H]3[C@H](CO)N4CCCCN(Cc5cncnc5)C[C@@H]34)cc2)cc1 | 64.8% (active) |
| C[C@H]1CCCCO[C@H](CN(C)S(=O)(=O)c2ccc(Cl)cc2)[C@@H](C)CN([C@@H](C)CO)C(=O)c2cc(NC(=O)Nc3ccc4c(c3)OCO4)ccc2O1 | 7.66% (inactive) |
| O=C(CN1CCOCC1)N1CCCCN2[C@H](CO)[C@H](c3ccc(-c4ccccc4)cc3)[C@@H]2C1 | 16.2% (inactive) |
| N#Cc1cccc(-c2ccc([C@H]3[C@H](CO)N4CCCCN(C(=O)Nc5cccc(F)c5)C[C@@H]34)cc2)c1 | 105% (active) |
| O=C(c1cnccn1)N1CC[C@@H]2[C@H](CO)Nc3ccc(-c4cccc(F)c4)cc3[C@@H]21 | 42.7% (active) |
| O=C(c1ccccc1F)N1C[C@H]2[C@@H](c3ccccc31)[C@@H](CO)N2C(=O)c1ccc(F)cc1 | 9.61% (inactive) |
| C[C@@H]1CN([C@H](C)CO)C(=O)c2cc(C#CC3CCCCC3)cnc2O[C@@H]1CN(C)C(=O)NC1CCCC1 | 75.6% (active) |
| Cc1ccc(S(=O)(=O)N(C)C[C@@H]2Oc3c(NC(=O)c4nc5ccccc5s4)cccc3C(=O)N([C@H](C)CO)C[C@@H]2C)cc1 | 49% (active) |
| C[C@H](CO)N1C[C@H](C)[C@@H](CN(C)C(=O)Nc2cc(F)ccc2F)Oc2cc(C#CC3CC3)ccc2S1(=O)=O | 55.6% (active) |
| Cc1ccc(S(=O)(=O)N(C)C[C@@H]2OCCCC[C@@H](C)Oc3ccc(NS(=O)(=O)c4ccc(F)cc4)cc3C(=O)N([C@H](C)CO)C[C@H]2C)cc1 | -22.2% (inactive) |
| CN(C)CC#Cc1ccc([C@H]2[C@H]3CN(S(=O)(=O)c4ccccc4F)CCCCN3[C@H]2CO)cc1 | 18.4% (inactive) |
| O=C(C1CCCC1)N1CCCCN2[C@@H](CO)[C@H](c3ccc(-c4cccc(F)c4)cc3)[C@@H]2C1 | 105% (active) |
| C[C@H]1CN([C@@H](C)CO)C(=O)Cc2cc(NC(=O)Cc3cn(C)c4ccccc34)ccc2O[C@@H]1CN(C)Cc1ccc(C(F)(F)F)cc1 | 69.9% (active) |
| CCC(=O)N1CCCCN2[C@H](C1)[C@@H](c1ccc(-c3ccc(F)cc3)cc1)[C@@H]2CO | 48.8% (active) |
| CCC(=O)N1CCCCN2[C@H](C1)[C@@H](c1ccc(/C=C/c3ccccc3)cc1)[C@@H]2CO | 103% (active) |
| O=C(NCC1CCCCC1)[C@H]1[C@H](CO)[C@H]2Cn3c(cccc3=O)[C@H]2N1C(=O)CC1CC1 | 2.76% (inactive) |
| OC[C@@H]1[C@H](c2ccc(C#Cc3ccccc3)cc2)[C@@H]2CN(Cc3cncnc3)CCCCN12 | 104% (active) |
| C[C@@H]1CN([C@@H](C)CO)C(=O)c2cc(C#Cc3ccccc3)cnc2O[C@H]1CN(C)C(=O)c1ccccn1 | 34.3% (active) |
| CCCC#Cc1ccc([C@@H]2[C@@H](C#N)N(C(=O)C3CCCC3)[C@@H]2CO)cc1 | 23.7% (inactive) |
| Cc1ccccc1-c1ccc([C@@H]2[C@H](CO)N3CCCCN(S(=O)(=O)c4ccc(F)cc4)C[C@@H]23)cc1 | 102% (active) |

| Structure (SMILES) | inhibition |
| --- | --- |
| O=C(Nc1ccc(-c2ccccc2)cc1)[C@H]1[C@H](CO)[C@H]2Cn3c(cccc3=O)[C@H]2N1CC1CC1 | 59.4% (active) |
| C[C@@H]1CN([C@@H](C)CO)S(=O)(=O)c2ccc(C#CCN(C)C)cc2O[C@H]1CN(C)C(=O)C1CC1 | 15.6% (inactive) |
| COc1ccc(S(=O)(=O)N2CCCCN3[C@H](CO)[C@@H](c4ccc(C#CC(C)C)cc4)[C@H]3C2)cc1 | 105% (active) |
| C[C@H]1CCCCO[C@H](CN(C)Cc2ccc(C(F)(F)F)cc2)[C@@H](C)CN([C@@H](C)CO)C(=O)c2cc(NC(=O)C3CCCCC3)ccc2O1 | 25.9% (active) |
| COc1ccc(NC(=O)N2CC[C@@H]3[C@@H](CO)N(C)c4ccc(-c5cccc(F)c5)cc4[C@@H]32)cc1 | 20.7% (inactive) |
| COc1ccc(NC(=O)Nc2ccc3c(c2)C(=O)N([C@H](C)CO)C[C@@H](C)[C@H](CN(C)Cc2ccc(Cl)c(Cl)c2)OCCCC[C@@H](C)O3)cc1 | -0.512% (inactive) |
| Cc1noc(C)c1S(=O)(=O)N(C)C[C@H]1Oc2ccc(N(C)C)cc2CC(=O)N([C@H](C)CO)C[C@@H]1C | -3.27% (inactive) |
| C[C@@H]1CN([C@@H](C)CO)C(=O)c2cc(NC(=O)Cc3ccccc3)ccc2O[C@@H]1CN(C)Cc1ccc(Oc2ccccc2)cc1 | 104% (active) |
| N#C[C@H]1[C@@H](c2ccc(C3=CCCCC3)cc2)[C@@H](CO)N1C(=O)NC1CCCCC1 | 60.1% (active) |
| C[C@@H]1CCCCO[C@@H](CN(C)Cc2ccc3c(c2)OCO3)[C@@H](C)CN([C@@H](C)CO)C(=O)c2cc(NC(=O)Nc3ccccc3)ccc2O1 | 16% (inactive) |
| O=C(C[C@@H]1C[C@H]2c3cc(NC(=O)C4CCC4)ccc3O[C@H]2[C@@H](CO)O1)NCc1ccc2c(c1)OCO2 | -13.1% (inactive) |
| C[C@@H]1CCCCO[C@@H](CN(C)CC2CC2)[C@H](C)CN([C@H](C)CO)C(=O)c2cc(NC(=O)C3CCCCC3)ccc2O1 | -28.9% (inactive) |
| C[C@@H]1CCCCO[C@@H](CN(C)Cc2ccc(Cl)c(Cl)c2)[C@H](C)CN([C@H](C)CO)C(=O)c2cc(NC(=O)Nc3ccc(F)cc3)ccc2O1 | 1.24% (inactive) |
| CCCNC(=O)N1[C@@H]2c3cccc(=O)n3C[C@H]1[C@H](CO)[C@H]2C(=O)NCC(F)(F)F | -10.7% (inactive) |
| C[C@@H]1CCCCO[C@H](CN(C)C(=O)NC2CCCCC2)[C@H](C)CN([C@H](C)CO)C(=O)c2cc(NS(=O)(=O)c3ccc(Cl)cc3)ccc2O1 | -1.41% (inactive) |
| C[C@H]1CN([C@@H](C)CO)S(=O)(=O)c2ccc(C3=CCCCC3)cc2O[C@@H]1CN(C)Cc1ccccc1 | 106% (active) |
| O=C(c1cccc(F)c1)N1CC[C@@H]2[C@@H](CO)Nc3ccc(C#Cc4cccc(F)c4)cc3[C@@H]21 | 105% (active) |
| CC(=O)N1[C@H](CNC(=O)C2CC2)[C@@H](c2ccc(-c3cccc(F)c3)cc2)[C@@H]1CO | 13% (inactive) |
| CC(C)CC#Cc1ccc2c(c1)O[C@H](CN(C)Cc1ccccc1F)[C@@H](C)CN([C@@H](C)CO)S2(=O)=O | 105% (active) |
| C[C@@H]1CCCCO[C@H](CN(C)Cc2ccccc2)[C@H](C)CN([C@H](C)CO)C(=O)c2cc(NS(=O)(=O)c3ccc(Cl)cc3)ccc2O1 | 104% (active) |
